Bioassay records (PubChem BioAssay)
SW480 rereplic: inducers of DNA re-replication in SW480 colon cancer cells. actives 1.8% (n = 340,000). SW480 DNA re-replication, Hoechst DNA content imaging, 48 h. Potency, µM (highest dose often 46.1 µM), for the others: at the highest dose re-replication activation, actives largely listed as activators; also: potency is read from the fitted curve at half-maximal effect; % of control where 0% means no effect; nearly all actives have a fitted effect of over 55% in size
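SW480 cells exposed to compounds for 48 hr at 37 C, 5% CO2, then Hoechst-stained 40 min. Nuclear DNA content imaged by fluorescence scanning (405 nm excitation, 500-530 nm emission); re-replication scored as increased high-intensity nuclei.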
KB-3-1 cytotox: KB-3-1 parental cell cytotoxicity | KB-3-1 viability, CellTiter-Glo ATP luminescence, 72 h | Potency, µM (highest dose often 46.1 µM), hits mostly cytotoxic | actives 1.4% (n = 400,000) | AID 1347075; also: potency is read from the fitted curve at half-maximal effect; % is scaled to controls: 0 for no effect and ±100 for the full control effect; nearly all actives have a fitted effect of over 60% in size
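Cytotoxicity measured as CellTiter-Glo luminescence after 72 h at 37 C. Compound titrations were pinned onto drug-naive KB-3-1 parental adenocarcinoma cells grown in DMEM with 10% FBS, and normalized data fitted to concentration-response curves.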
KB-V1 MDR tox: KB-V1 MDR subline cytotoxicity; KB-V1 MDR cells viability, CellTiter-Glo, 72 h; Potency, µM (series often up to 46.1 µM), most hits filed as cytotoxic; actives 3.4% (n = 400,000); also: potency is read from the fitted curve at half-maximal effect; % is scaled to controls: 0 for no effect and ±100 for the full control effect; nearly all actives have a fitted effect of over 60% in size
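Following 72 h at 37 degrees C with compound, KB-V1 cell viability was read by CellTiter-Glo luminescence, medium being phenol-red-free DMEM plus 10% FBS; concentration-response parameters came from normalized, curve-fitted qHTS data.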
MCF10A rereplic: induces DNA re-replication in MCF 10a normal breast cells; MCF 10A DNA re-replication, Hoechst nuclear intensity, 48 h; Potency, µM (top dose mostly 46.1 µM), for the others: at the highest dose activity, positive = re-replication, actives largely listed as activators; actives 2.9% (n = 350,000); also: potency is read from the fitted curve at half-maximal effect; % of control where 0% means no effect; nearly all actives have a fitted effect of over 50% in size
IL1B secr inh: inhibitors of inflammasome signaling (IL-1 beta secretion) | THP-1 LPS/ATP IL-1B secretion, AlphaLISA, 16 h; active compounds read low | activity change, % at 57.5 µM | actives 4.7% (n = 360,000) | AID 743279; in the data active = activity change below about -50%; inconclusive = mostly about -30% to -49%; also: % is scaled to controls: 0 for no effect and ±100 for the full control effect
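THP-1 cells pretreated 1 hr with compounds (up to 57.5 uM final), then stimulated with LPS (250 ng/mL final) plus ATP (1.25 mM final); secreted IL-1B measured by AlphaLISA after 16 hr, decreased signal indicating inhibition.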
Numbers without * were called inactive; ! = not active in a repeat; [ ] = another dose, or the depositor's remark. Compounds with a hit are over-represented: about 9.9% of the library has one in this group of screens. Unless noted, calls follow the shape of the dose curve; as a rule, active = well fitted curve in the direction sought with a large enough effect; inconclusive = small, poorly fitted or top-dose-only effect, or another doubt; inactive = no such curve, though single readings can be large; an effect the other way counts as inactive or inconclusive.

How did COCc1cc(=O)[nH]c(Nc2nc3ccccc3o2)n1 do in these assays?
SW480 rereplic: inconclusive; KB-3-1 cytotox: 7.08µM*; KB-V1 MDR tox: inactive; MCF10A rereplic: inconclusive; IL1B secr inh: 54.3

Results for COc1cccc2c1Oc1ncccc1N(C(=O)CCC(=O)NCCC(C)C)C2 ?
KB-3-1 cytotox: inactive; KB-V1 MDR tox: inactive

What do the screens show for `C=CCNC(=O)/C(=C/c1cccc([N+](=O)[O-])c1)NC(=O)c1ccco1`?
SW480 rereplic: -3.0%; KB-3-1 cytotox: inactive; KB-V1 MDR tox: inactive; MCF10A rereplic: -6.3%; IL1B secr inh: 24.1

Results for O=C(NCCc1ccc(Cl)cc1)C1CCCN1C(=O)Nc1ccccc1 (centres undefined) ?
SW480 rereplic: -3.9%; KB-3-1 cytotox: inactive; KB-V1 MDR tox: inactive; MCF10A rereplic: -5.8%; IL1B secr inh: -14.6

How did O=[N+]([O-])c1ccc(S(=O)(=O)CC(CN2CCOCC2)N2CCOCC2)cc1 (centres undefined) do in these assays?
SW480 rereplic: 25.9%; KB-3-1 cytotox: inconclusive; KB-V1 MDR tox: inactive; MCF10A rereplic: inconclusive; IL1B secr inh: -73.6*

Results for CSc1ccc(Cn2c(C)c(C(=O)NCc3ccc(C(C)C)cc3)sc2=O)cc1 ?
KB-3-1 cytotox: 18.4µM*; KB-V1 MDR tox: 16.4µM*; IL1B secr inh: -17.7

Results for CCN1CCN(c2nc3c(C)cccn3c(=O)c2/C=C(\C#N)C(=O)NC)CC1 ?
SW480 rereplic: 6.5%; KB-3-1 cytotox: inactive; KB-V1 MDR tox: inactive; MCF10A rereplic: 5.8µM*; IL1B secr inh: -8.6

What do the screens show for `CCN(CC)c1ccc(/C=N/OCC(=O)N2CCCc3ccccc32)cc1`?
SW480 rereplic: 17.4%; KB-3-1 cytotox: inactive; KB-V1 MDR tox: inactive; MCF10A rereplic: 16.4µM*; IL1B secr inh: inconclusive

What do the screens show for `CC1CCCN(c2nc(-c3cccnc3)nc3scc(-c4ccccc4)c23)C1` (centres undefined)?
SW480 rereplic: 1.3%; KB-3-1 cytotox: inactive; KB-V1 MDR tox: inconclusive; MCF10A rereplic: 23.1µM*; IL1B secr inh: -60.9*

What do the screens show for `CC(C)NC(=O)c1cc(-c2ccc(F)cc2OC(C)C)n[nH]1`?
KB-3-1 cytotox: inactive; KB-V1 MDR tox: inactive; IL1B secr inh: -21.8

How did CCOC(=O)CNC(c1ccccc1)c1cc(Br)ccc1NC(C)=O (centres undefined) do in these assays?
SW480 rereplic: 2.91µM*; KB-3-1 cytotox: inactive; KB-V1 MDR tox: inactive; MCF10A rereplic: -5.8%; IL1B secr inh: -1.7

What do the screens show for `CCOc1cc(C(=O)OC(C(=O)NC(=O)NC)c2ccccc2)ccc1OCC(=O)N1CCOCC1` (centres undefined)?
SW480 rereplic: -5.7%; KB-3-1 cytotox: inactive; KB-V1 MDR tox: inactive; MCF10A rereplic: -4.3%; IL1B secr inh: 14.3

How did O=C1Nc2ccc(Br)cc2C1=C1CCCCC1 do in these assays?
SW480 rereplic: inconclusive; KB-3-1 cytotox: inactive; KB-V1 MDR tox: inconclusive; MCF10A rereplic: 18.4µM*; IL1B secr inh: 29.0

Results for CC(C)(C)C1CCSC2=NCCC[C@]2(c2ccccc2)C1 (some centres undefined) ?
KB-3-1 cytotox: inactive; KB-V1 MDR tox: inactive; IL1B secr inh: -1.4

What do the screens show for `Fc1ccccc1OCC1CCCN(Cc2nc(CC3CC3)no2)C1` (centres undefined)?
SW480 rereplic: -8.3%; KB-3-1 cytotox: inactive; KB-V1 MDR tox: inactive; MCF10A rereplic: -7.4%; IL1B secr inh: 6.3

Results for COc1ccc(C(=O)Nc2ccc(S(=O)(=O)Nc3nccnc3OC)cc2)cc1 ?
SW480 rereplic: 17.9%; KB-3-1 cytotox: inconclusive; KB-V1 MDR tox: 18.4µM*; MCF10A rereplic: 6.9%; IL1B secr inh: -14.1

Results for COc1ccc(-c2nc3ccc(C)cn3c2NCc2ccccc2)cc1SC1CCCCC1 ?
SW480 rereplic: 2.8%[9.22 µM]; KB-3-1 cytotox: inactive; KB-V1 MDR tox: inactive; MCF10A rereplic: 18.4µM*; IL1B secr inh: 0.0

What do the screens show for `O=C(NCC1CCCO1)c1cccc(S(=O)(=O)N2CCCCC2)c1` (centres undefined)?
SW480 rereplic: inconclusive; KB-3-1 cytotox: inactive; KB-V1 MDR tox: inactive; MCF10A rereplic: -6.3%; IL1B secr inh: 0.0

How did CC1CCc2sc(C(=O)Nc3ccc(N4CCOCC4)cc3)cc2C1 (centres undefined) do in these assays?
SW480 rereplic: 10.1%; KB-3-1 cytotox: inactive; KB-V1 MDR tox: inactive; MCF10A rereplic: inconclusive; IL1B secr inh: inconclusive

Results for CCC(C)c1ccccc1N1CC(C(=O)NCCCn2nc(C)cc2C)CC1=O (centres undefined) ?
SW480 rereplic: 4.0%; KB-3-1 cytotox: inactive; KB-V1 MDR tox: inactive; MCF10A rereplic: -2.7%; IL1B secr inh: 5.1

Results for COc1cccc(-c2nnc(NC(=O)c3ccc4ncsc4c3)o2)c1 ?
SW480 rereplic: -12.2%; KB-3-1 cytotox: inconclusive; KB-V1 MDR tox: inconclusive; MCF10A rereplic: 6.51µM*; IL1B secr inh: 7.0

How did O=S(=O)(NCC(c1ccc2c(c1)OCO2)N1CCOCC1)c1ccccc1 (centres undefined) do in these assays?
SW480 rereplic: 3.5%; KB-3-1 cytotox: inactive; KB-V1 MDR tox: inactive; MCF10A rereplic: -0.1%; IL1B secr inh: 0.0

Results for Cc1ccc(S(=O)(=O)CCC(=O)Nc2nnc(-c3ccc(F)cc3)o2)cc1 ?
SW480 rereplic: inconclusive; KB-3-1 cytotox: inactive; KB-V1 MDR tox: inactive; MCF10A rereplic: inconclusive; IL1B secr inh: -59.5*

Results for COc1cc(C(=O)NNC(=S)NCc2ccco2)cc(OC)c1OC ?
SW480 rereplic: -28.7%; KB-3-1 cytotox: inactive; KB-V1 MDR tox: inactive; MCF10A rereplic: 25.7%; IL1B secr inh: 11.2

How did Cc1ccc(C)c(N2CCN(C(=O)C3CCCN(S(=O)(=O)c4cccc5nonc45)C3)CC2)c1 (centres undefined) do in these assays?
KB-3-1 cytotox: inactive; KB-V1 MDR tox: inactive

What do the screens show for `CCOC(=O)c1c(-c2ccc(-c3ccccc3)cc2)csc1NC(=O)CCN1CCOCC1`?
SW480 rereplic: 23.0%; KB-3-1 cytotox: inconclusive; KB-V1 MDR tox: inactive; MCF10A rereplic: 8.2µM*; IL1B secr inh: -50.0*

How did FC(F)Oc1ccc(-n2cc(-c3ccccc3)[n+]3c2CCCCC3)cc1 do in these assays?
SW480 rereplic: -10.8%; KB-3-1 cytotox: 23.1µM*; KB-V1 MDR tox: inactive; MCF10A rereplic: -2.2%; IL1B secr inh: -22.7

Results for O=c1[nH]c(CN2CCN(c3ccccc3O)CC2)nc2scc(-c3ccccc3Cl)c12 ?
SW480 rereplic: -22.2%; KB-3-1 cytotox: inconclusive; KB-V1 MDR tox: inactive; MCF10A rereplic: 20.2%; IL1B secr inh: -52.1*

Results for Clc1cccc(CNc2ccn3nc(-c4cccc(Cl)c4)cc3n2)c1 ?
KB-3-1 cytotox: inactive; KB-V1 MDR tox: inactive; IL1B secr inh: -51.5*
